# An excerpt weighted towards active compounds, which were near 5.3% of everything screened.
# Vaccinia Venus: qHTS for Stage-Specific Inhibitors of Vaccinia Orthopoxvirus: Venus Reporter Primary qHTS; Vaccinia virus Venus reporter expression, fluorescence; Potency, µM (series often up to 36.5 µM), actives largely listed as inhibitors; 0.46% of 330,000 active; AID 720580, 2013; calls by dose curve; tested in A549 cells; note: nearly all actives have a fitted effect of over 30% in size
# Vaccinia mCherry: qHTS for Stage-Specific Inhibitors of Vaccinia Orthopoxvirus: mCherry Reporter Primary qHTS; Vaccinia virus mCherry reporter infection, fluorescence; Potency, µM (doses to about 36.5 µM), hits mostly inhibitors; 0.63% of 310,000 active; calls by dose curve; tested in A549 cells; note: nearly all actives have a fitted effect of over 35% in size
# HCV inh: qHTS Assay for Inhibitors of Hepatitis C Virus (HCV) | Huh7.5.1 HCVcc-Cre infection, luciferase reporter, 44 h | Potency, µM (highest dose often 41.8 µM), most hits filed as inhibitors | 3.4% of 340,000 active | AID 651820, 2012; active = well fitted inhibition curve with a large enough effect; inconclusive = small, poorly fitted or top-dose-only effect, or another doubt; inactive = no such curve, though single readings can be large or run the other way
#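 After 44 h co-culture of compound, cells and HCVcc-Cre (~0.5 moi), substrate is added for 15 min at room temperature and luciferase measured over 15 sec. Cells were seeded at 1,000/well and pre-cultured 4 h.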
# Lassa entry inh: qHTS for Inhibitors of binding or entry into cells for Lassa Virus; Potency, µM (series often up to 37.9 µM), most hits filed as inhibitors; 1.2% of 300,000 active; Lassa virus pseudotype entry inhibition, cell reporter; calls by dose curve; tested in HEK293 cells; note: nearly all actives have a fitted effect of over 50% in size
# FMDV antiviral: High Throughput Screening for Foot and Mouth Disease Virus Antivirals. FMDV antiviral cell-based qHTS. AID 1159524, 2015. Potency, µM (highest dose often 57.9 µM), actives largely listed as inhibitors. 1.2% of 410,000 active; calls by dose curve; tested in HEK293T cells; note: read-out not given here; nearly all actives have a fitted effect of over 45% in size
# MARV entry inh: qHTS for inhibitors of binding or entry into cells for Marburg Virus. 1.8% of 300,000 active. Marburg virus pseudotyped entry inhibition, cell reporter. Potency, µM (doses to about 37.8 µM), hits mostly inhibitors; calls by dose curve; tested in HEK293 cells
# Hits are given with their value; – = inactive; ? = inconclusive; · = no result given.
SMILES,Vaccinia Venus,Vaccinia mCherry,HCV inh,Lassa entry inh,FMDV antiviral,MARV entry inh
O=C(Nc1nc(-c2ccccn2)cs1)c1cccc(S(=O)(=O)N2CCOCC2)c1,·,·,3.55µM,·,–,·
O=C(c1ccc(S(=O)(=O)c2cccc(Cl)c2)c([N+](=O)[O-])c1)N1CCN(Cc2ccccc2)CC1,–,–,?,?,11µM,?
C1=Cc2ccccc2/C1=C/c1ccc2c(c1)OCO2,–,–,·,·,·,·
CCCCN1C(=O)/C(=C/C=C2\Oc3ccccc3N2CC)SC1=S,–,–,–,–,–,?
Cc1cc(=O)oc2cc(Oc3ccc([N+](=O)[O-])cc3[N+](=O)[O-])ccc12,–,–,?,–,35µM,?
CC(C)c1ccc(C(C)NC(=S)NC2CCCCC2)cc1 (stereo not given),·,·,11µM,·,?,·
CSC1=C(C#N)C(c2ccc(Cl)cc2)C2=C(CC(C)(C)CC2=O)N1 (stereo not given),–,–,11.2µM,?,–,?
COC(=O)CSc1nc(N)c(C#N)c(-c2ccc(O)cc2)c1C#N,·,·,–,·,4µM,–
CCOC(=O)c1cnc(SCc2ccc(C(C)(C)C)cc2)nc1N,·,·,?,4.1µM,–,–
COc1ccc(C(C)N(C)Cc2nc(N3CCN(C(=O)c4ccco4)CC3)c3ccccc3n2)cc1 (stereo not given),–,–,·,·,–,·
COc1ccc(OC)c(CN2CCCC(c3nc(C)ncc3-c3ccc(F)cc3)C2)c1 (stereo not given),–,–,·,·,–,·
CN(C)S(=O)(=O)Oc1ccc(C(=O)Nc2cccc(C(F)(F)F)c2)cc1,·,·,11µM,·,14µM,·
CCOc1ccc(-c2nnc(SCC(=O)NCc3ccccc3Cl)o2)cc1,–,–,·,?,–,–
C=CCn1c2ccccc2c2nnc(SCCN3CCCCC3)nc21,·,·,–,·,–,·
Cc1ccc2nc3c(c(N)c2c1)CCN3c1ccccc1,–,?,?,?,?,?
COC(=O)N1CCC2(CCCN(c3ccccn3)C2)CC1,·,·,·,·,–,·
CC(C)n1cc(CN2CCC(C(=O)Nc3ccc(Oc4ccccc4F)cc3)CC2)cn1,·,·,11.2µM,·,–,·
Cc1noc(C)c1COc1cccc(C(=O)Nc2ccc(Br)cc2F)c1,?,?,2.8µM,?,–,?
Cc1c(C(=O)Nc2ccccc2)cnn1-c1ccccc1,–,–,–,?,–,?
Cc1cccc2cc(CN(Cc3cccs3)Cc3nnnn3Cc3ccccc3)c(=O)[nH]c12,?,–,10µM,?,·,16µM
CCN=C1NN=C(c2cc(C)n(Cc3ccco3)c2C)CS1,–,–,–,?,0.0794µM,?
Cc1cc(O)c(C(C)C)cc1NC(=O)Nc1ccc([N+](=O)[O-])cc1,–,?,?,?,–,?
COc1ccc(NC(=O)CN2CCCN(Cc3ccc(Cl)cc3)S2(=O)=O)cc1Cl,–,–,·,–,–,–
CC(C)CC(=O)Nc1ccc(Nc2ccccc2)cc1,–,–,2.8µM,3.5µM,–,?
COC(=O)C1=C(c2ccc3ccccc3c2)C[C@@H]2CC[C@H]1N2C(=O)N1CCCC1,?,?,10µM,·,?,·
SMILES,Vaccinia Venus,Vaccinia mCherry,HCV inh,Lassa entry inh,FMDV antiviral,MARV entry inh
C=C1C(=O)O[C@H]2[C@H]1[C@H](OC(=O)/C(C)=C\C)C[C@]1(CO1)[C@@H]1[C@H](OC(C)=O)C=C(C)[C@]21O,–,–,–,–,–,?
COc1ccc(CNC(=O)c2cc(C3CC3)nc3c2cnn3C(C)C)cc1,·,·,2.24µM,·,–,·
Cc1cc(OCC(=O)Nc2ccc(CN3CCOCC3)cc2)c2c(C)cc(=O)oc2c1,·,·,–,·,–,·
C[C@H]1CCC[C@H](O)CCCCCc2cc(O)cc(O)c2C(=O)O1,?,–,–,·,11.2µM,–
Cc1ccccc1COn1nnc2ccc(S(=O)(=O)N3CCOCC3)cc21,7.9µM,4.5µM,–,–,?,–
Cc1ccc(/C=N/NC(=O)C[n+]2ccccc2)s1,–,–,–,–,–,–
N#CC(C#N)=c1ccc2c(c1)NC1(CCCCC1)N=2,–,–,?,?,25µM,?
CCOC(=O)c1ccc(CN(Cc2ccc(F)cc2)S(=O)(=O)c2ccc(F)c(C(=O)Nc3ccc(Cl)cc3F)c2)cc1,–,–,·,–,–,·
COc1cc(-c2cc(NC(C)=O)c3ncc(-c4ccc(C(C)=O)cc4)n3c2)cc(OC)c1OC,–,–,·,·,–,·
CC(=O)C(=Cc1ccc(C(=O)O)cc1)C(C)=O,–,–,–,?,–,–
Cc1cc(C)n2nc(C)c(-c3ccccc3)c2n1,·,·,–,·,–,·
COC(=O)C1CCN(Cc2ccc3c(c2)CN(C(=O)c2cc(-c4ccc(C)o4)[nH]n2)CCO3)CC1,–,–,·,·,–,·
Cc1ccc(S(=O)(=O)N(CCCO)CC(O)CON=C2c3ccccc3-c3ccccc32)cc1 (stereo not given),–,–,10µM,?,35µM,?
COc1ccc(NC(=O)c2ccc(-c3ccc(-c4noc(C)n4)cc3C)cc2)cc1OCCN(C)C,–,–,·,·,–,·
CN(C)CCC=C1c2ccccc2COc2ccccc21,·,·,·,·,–,·
Cc1noc2ncnc(Oc3cc(Cl)ccc3Cl)c12,–,–,12.6µM,–,–,–
Cc1ccc(SC2=C(Sc3ccc(C)cc3)C(=O)c3ccccc3C2=O)cc1,–,–,?,–,25µM,–
COc1cccc(C(=O)Nc2ccc(C(=O)O)cc2)c1,–,–,–,?,–,–
Cc1ccc(NC(=O)c2cnn(-c3ccccc3)c2C)cc1C,–,–,?,3.2µM,–,?
O=C(Nc1cccc(-c2cn3ccsc3n2)c1)c1ccccc1,–,·,25µM,–,–,–
CCOC(=O)c1c(NC(=O)C2CCCCC2C(=O)O)sc2c1CCCC2 (stereo not given),·,·,·,·,·,–
COc1ccc(NC(=O)c2ccc(S(=O)(=O)N(C)c3ccccc3)cc2)cc1S(=O)(=O)N1CCOCC1,?,?,·,·,16µM,·
COC(=O)CNC(=O)Cn1nc(C)c([N+](=O)[O-])c1C,–,–,–,–,–,–
CC(=O)c1cccc(NC(=O)c2nc(-c3ccccc3)oc2C)c1,–,–,15.8µM,?,–,–
COC(=O)[C@H](C)NS(=O)(=O)C1CC1,–,–,·,·,·,·
O=C(COC(=O)c1ccccc1C(=O)c1ccccc1)Nc1ccc(SC(F)F)cc1,–,–,–,16µM,?,?
COC(=O)C1=C(c2ccc3ccccc3c2)C[C@@H]2CC[C@H]1N2C(=O)N1CCC(O)CC1,–,–,–,·,?,·
CCCC(=O)Nc1nc(-c2ccccc2)ns1,–,–,–,20.6µM,–,?
CN(c1ccccc1)c1ccc(/C=C(\C#N)c2nnc3n2CCCCC3)cc1[N+](=O)[O-],–,–,?,7.1µM,–,?

# High-throughput results as filed in PubChem.
